For seven compounds, inhibition results are on record in PubChem BioAssay.

The list shows a part of the results. Calls of active or inactive are those of the source.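 Rule for the calls: active = mean inhibition of the reporter signal across four replicates at the single tested dose of 50% or more; inactive = the rest.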

One experiment can be described thus: HIF-1a luciferase reporter signal reduction – MiaPaCa-2 cells, single concentration, counter-screen for HIF-2a inhibitor project, confirmation (AID 651589). As to conditions: MiaPaCa-2 HIF-1a luciferase reporter, desferoxamine, overnight; at 18.8 µM; stronger effect = higher value.
`CCN(CC)S(=O)(=O)c1ccc(NC(=O)c2cccnc2Cl)c(NC(=O)c2cccnc2Cl)c1`: the inhibition – broadly, the drop in the measured response relative to a control, in per cent – was 62.3% (active).

Turning to `Cc1ccc(CS(=O)(=O)c2ncc(Cl)c(C(=O)Nc3nnc(C)s3)n2)cc1`, the inhibition was 104% (active).

Take `CC1CCCCC1NC(=O)/C(C#N)=C/C=C/c1ccccc1[N+](=O)[O-]` (stereo not drawn): the inhibition was 106% (active).

In the case of `Cc1cccc(NC(=O)c2nc(S(=O)(=O)Cc3ccccc3)ncc2Cl)c1`, the inhibition was 103% (active).

In the case of `Cc1[nH]c(=O)c(C(=O)/C=C/c2ccccc2)c2c1CCCC2`, the inhibition is 105% (active).

A further experiment in a line: inhibitors of PAF-induced NFkB signaling in CF airway cells, dose response, cell-based, uHTS hits, panel, cytotoxicity readout (AID 624344). The following applies: CF bronchial epithelial cells, PAF-induced NFkB reporter inhibition, with PAF, run 1; at 79 µM (top of the series) unless noted.
Take `O=C(Nc1ccc(C(=O)N2CCOCC2)cc1)Nc1cccc(C(F)(F)F)c1`: the inhibition came to 108%.

Consider `CC(=O)Nc1ccc(NC(=O)C(C)OC(=O)c2ccccc2C(=O)c2ccc(Cl)c([N+](=O)[O-])c2)cc1` (stereo not drawn), for which the inhibition worked out at 102%.

With `Cc1cccc(NC(=O)c2nc(S(=O)(=O)Cc3ccccc3)ncc2Cl)c1`, the inhibition turned out to be 86.6%.
